High-throughput results: PubChem, several laboratories
Shown are actives, neighbours in structure and some others; about 4% of the full set was active somewhere.
GDH-TPI counter: inhibits GDH-TPI coupling enzymes, artifact for Mtb FBA screen; inhibition, % at 4.8 µM; GDH-TPI coupled enzyme counterscreen, NADH absorbance; actives 1.2% (n = 360,000); AID 588335; in the data active = inhibition above about 30%;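 note: 0% = DMSO wells and 100% = wells lacking the enzyme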
RecA splice inh: inhibitors of M. tuberculosis RecA intein splicing. cell-free RecA intein splicing, fluorescence. inhibition, % (concentration not given with the values). actives 0.75% (n = 290,000). AID 2221; in the data active = inhibition above about 30%;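 note: 0% = vehicle wells and 100% = reference inhibitor control wells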
Mtb FBA inh: inhibitors of M. tuberculosis fructose-bisphosphate aldolase; P9WQA3; purified M. tuberculosis FBA, fluorescence read-out; inhibition, % at 1 µM; actives 2.3% (n = 360,000); in the data active = inhibition above about 27%;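 note: 0% = vehicle and 100% = reference inhibitor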
Mtb bLac sens: beta-lactam sensitization of Mtb H37Rv. actives 0.27% (n = 330,000). inhibition, % at 25 µM. M. tuberculosis H37Rv growth with meropenem, percent inhibition; call rule not given here;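 note: growth measured after seven days incubation then overnight dye step; 0% = bacteria only wells and 100% = bacteria with antibiotic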
UGM FP inh: Mtb UDP-galactopyranose mutase inhibition | actives 0.06% (n = 320,000) | purified UGM, fluorescence polarization probe displacement | inhibition, % at 10 µM; in the data active = inhibition above about 10%, passing the limit was not always enough
Target sequence (P9WIQ1 whole entry, looked up): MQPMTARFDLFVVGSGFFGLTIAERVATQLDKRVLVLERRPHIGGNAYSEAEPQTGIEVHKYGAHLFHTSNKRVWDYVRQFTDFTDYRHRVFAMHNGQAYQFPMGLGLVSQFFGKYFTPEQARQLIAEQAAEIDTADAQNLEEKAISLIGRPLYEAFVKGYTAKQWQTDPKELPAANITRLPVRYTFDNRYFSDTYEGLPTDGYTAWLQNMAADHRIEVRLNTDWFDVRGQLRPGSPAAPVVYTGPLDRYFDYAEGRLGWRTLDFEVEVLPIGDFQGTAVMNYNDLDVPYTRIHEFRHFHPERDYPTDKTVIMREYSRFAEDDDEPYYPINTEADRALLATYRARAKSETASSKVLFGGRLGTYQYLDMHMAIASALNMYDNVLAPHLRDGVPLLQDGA
Rv3671c protease: inhibits the M. tuberculosis serine protease Rv3671c; inhibition, % at 5.96 µM; actives 0.048% (n = 320,000); P9WHR9; in the data active = inhibition above about 38%;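 note: extracellular domain of Rv3671c used as enzyme; 0% = enzyme with DMSO and 100% = no enzyme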
* hit, by the source's call; i = inactive; ? = inconclusive; / = no result shown; + = active, no number.

SMILES | GDH-TPI counter | RecA splice inh | Mtb FBA inh | Mtb bLac sens | UGM FP inh | Rv3671c protease
CN1CCN(C(CNC(=O)c2ccc(Br)o2)c2ccc(F)cc2)CC1 (stereo not given) | -4 | 1 | 0 | -2 | 0 | -1
COc1ccc(Cl)cc1NS(=O)(=O)N1CCOCC1 | -10 | -4 | -1 | -16 | -1 | -7
CSC1=NSC2=NC(=O)/C(=C\c3coc4ccccc4c3=O)C(=N)N12 | 6 | / | 7 | 3 | -12 | -18
O=C(c1ccco1)c1coc2c1cc(O)c1ccccc12 | 10 | 45* | 3 | 0 | -2 | -17
COc1cccc(-c2cc(C(=O)NCC3CCCO3)c3ccccc3n2)c1 (stereo not given) | 8 | 4 | -6 | -3 | 1 | -3
COc1ccc(-c2ccc(C#N)c(SCC(=O)NCCc3ccccc3)n2)cc1OC | 13 | 7 | 152* | 3 | 1 | -9
COc1ccc(Nc2oc(-c3ccccc3F)nc2C#N)cc1 | 22 | -6 | 2 | -12 | -1 | 5
CCc1ccccc1NC(=O)C1CCN(S(=O)(=O)c2ccc3c(c2)N(C(C)=O)CCO3)CC1 | 7 | -6 | 2 | 2 | 2 | 2
COc1ccc(-c2cc(C(F)(F)F)nc(SCC(=O)N3CCOCC3)n2)cc1OC | 22 | -1 | 2 | 9 | 1 | 2
CN(C)CCCNC(=O)C1(O)c2cc(Br)ccc2NC(=O)N1c1ccc(Cl)cc1 (stereo not given) | -4 | -1 | -1 | 3 | 1 | -1
CC1=NN(c2ccccc2)C(=O)/C1=C/c1ccc(-c2ccc(C)c(C(=O)O)c2)o1 | / | 3 | / | 15 | 2 | -19
CC(=O)c1ccc(N2CCN(S(=O)(=O)c3c(C)[nH]c(C)c3C(=O)N3CCCCC3)CC2)cc1 | 34* | -3 | 1 | 4 | 3 | 1
N#C/C(=N\Nc1cc(Cl)cc(Cl)c1)c1nnc2n1CCCCC2 | 33* | -3 | -4 | 5 | 0 | -6
CCC(C)(C(=O)Nc1ccc2c(c1)OCCO2)N(C(C)=O)c1ccc(C(N)=O)cc1 (stereo not given) | 32* | -4 | -1 | ? | -1 | 6
COc1ccccc1[C@H]1C(c2cccc(Cl)c2)=NN(c2ccccc2)[C@@H]1CO | 9 | / | 46* | / | / | /
CN1CCN(c2ccc(C(F)(F)F)cc2NC(=O)Nc2ccccc2)CC1 | 8 | -1 | 1 | 98 | 0 | -7
CS(=O)(=O)Nc1ccc(C2=NN(S(C)(=O)=O)C(c3ccc4c(c3)OCO4)C2)cc1 (stereo not given) | 12 | -2 | 141* | -3 | 0 | -9
Cc1ccccc1NC(=O)NC1CCS(=O)(=O)C1 (stereo not given) | -3 | -1 | -1 | 12 | -1 | 4
CC1CCN(S(=O)(=O)c2nnc(NC(=O)c3cccc([N+](=O)[O-])c3)s2)CC1 | 20 | -5 | 3 | 4 | -1 | -1
Cc1ccccc1C(=O)Nc1ccnn1C1CCN(Cc2cnn(C(C)C)c2)CC1 | 1 | 3 | 0 | ? | 1 | -1
COc1cccc2c(=O)c3c(cnn3C)n(C)c12 | 1 | i | + | 8 | 7 | 0
BrC(/C=N/Nc1nc(N2CCOCC2)nc(N2CCOCC2)n1)=C/c1ccccc1 | 41* | 0 | 2 | 8 | -1 | 13
CCOc1ccccc1CNC(=O)CCC(=O)N1Cc2ccccc2Oc2ncccc21 | 4 | -1 | -1 | -3 | -1 | -3
CCN(CC)S(=O)(=O)c1cccc(-n2c(O)c(C=Nc3ccccc3C(=O)O)c3ccccc3c2=O)c1 | 1 | -1 | 5 | -6 | 2 | 5
Cc1ccnc(Nc2nc3ccccc3o2)n1 | 5 | -1 | -4 | 52 | 0 | -4
SMILES | GDH-TPI counter | RecA splice inh | Mtb FBA inh | Mtb bLac sens | UGM FP inh | Rv3671c protease
Cc1ccc(S(=O)(=O)NC(CC(C)C)C(=O)Oc2ccc3c4c(c(=O)oc3c2)CCC4)cc1 (stereo not given) | 9 | 17 | + | 87 | -1 | -16
Cc1c(CCC(=O)NC2CC2)c(=O)oc2cc(O)ccc12 | 15 | 0 | + | 1 | 3 | 7
O=C(N/C(=C/c1cccs1)c1nc2ccccc2[nH]1)c1ccccc1 | 33* | 0 | -1 | -2 | 0 | 5
CCN(CC)CCNC(=O)c1cn(CC)c2cc(N3CCN(C(=O)c4ccco4)CC3)c(F)cc2c1=O | 4 | -1 | 22 | -6 | 4 | 6
O=C(NCc1ccc2c(c1)OCO2)c1nc(Cn2cc([N+](=O)[O-])cn2)no1 | -3 | / | 0 | 8 | 0 | -6
Cc1cc(=O)oc2c3c(cc(OCC(=O)NCCN4CCOCC4)c12)OC(C)(C)CC3 | 17 | / | 191* | -3 | 1 | 4
CC1CN(C(=O)CSc2nnc(-c3cccs3)n2N)CC(C)O1 (stereo not given) | 1 | / | 0 | -10 | -2 | -2
Cc1ccc(C(=O)N/C(=C\c2cccs2)c2nc3ccccc3[nH]2)cc1 | 44* | 1 | 0 | 3 | 0 | -9
O=C(O)Cn1cc(/C=N/NC(=O)c2cc3cc(Br)ccc3o2)c2ccccc21 | 48* | -2 | 1 | 84 | 4 | 8
COc1ccc(-c2c(-c3cc(OC)cc(OC)c3)n(C)c3ccc(-c4ccc5[nH]ccc5c4)cc23)cc1 | 21 | / | 134* | 17 | 3 | 4
CCOC(=S)SCC(=O)Nc1nc(-c2ccccc2)cs1 | 8 | 43* | 3 | 1 | 1 | 1
CC(C)NC(=O)c1cc(C2CCCCN2S(=O)(=O)c2cccc3cccnc23)on1 (stereo not given) | 2 | / | -2 | / | / | /
Cc1cccc(CN2C(=O)N/C(=C/c3cc(C)n(-c4cc(C)ccn4)c3C)C2=O)c1 | 31* | 0 | 1 | 0 | -1 | 14
CCOC(=O)c1sc(C)c2c(=O)n(CC)nnc12 | 32* | 2 | 4 | -7 | 3 | -3
Fc1ccc(Cn2ccc(-c3cnc(-c4ccccc4)s3)n2)cc1 | 12 | 1 | 142* | 73 | -1 | -8
Cc1cc(NC(=O)COC(=O)c2ccco2)no1 | -7 | 1 | 0 | 3 | 3 | 4
Oc1[nH]c2ccc(Br)cc2c1N=NC(=S)NCC1CCCO1 (stereo not given) | 36* | 19 | -8 | 50 | 0 | 0
C#CCOCCOCCOCCNc1nc(N2CCN(C(=O)[C@H](CO)n3cc([C@@H](N)C(C)C)nn3)CC2)nc(N2CCN(C(=O)[C@H](CO)n3cc([C@@H](N)C(C)C)nn3)CC2)n1 | 4 | / | 0 | / | / | /
COc1ccc(/C=C/C(=O)NC(=S)NNC(=O)c2cc(OC)c(OC)c(OC)c2)cc1OC | 51* | 2 | 0 | -9 | 1 | 8
CCOC(=O)CN1N=C(/C=C/c2ccc(OCC)cc2)CCC1=O | 34* | -1 | -6 | 5 | -1 | -3
CC1CCN(S(=O)(=O)N2CCC(C(=O)NCc3ccc(F)cc3Cl)CC2)CC1 | 12 | / | -2 | / | / | /
N#Cc1c(N)c(C#N)c(-c2ccc(O)cc2)c2c1CCCC2 | 5 | 13 | 17 | -4 | 0 | -10
COc1ccc(-c2cnnc(N/N=C/c3ccc(O)cc3)n2)cc1 | 34* | -5 | 1 | -2 | 0 | 0
O=C(O)c1ccc2cc(-c3ccccc3)[nH]c2c1 | 23 | -1 | + | 2 | 2 | -5
COc1ccccc1[C@@H]1C(c2cccc(C)c2)=NN(c2ccc(Br)cc2)[C@H]1C(=O)N1CCOC1=O | 9 | / | 15 | / | / | /
CCOC(=O)c1cc2c(=O)n3ccccc3nc2n(C(C)C)c1=NC(=O)c1ccco1 | 4 | -188 | + | 1 | 1 | -8
